Here are results for 33 sequences from paper PMC5869772, “Quantitative profiling of BATF family proteins/JUNB/IRF hetero-trimers using Spec-seq”.

The first assay addresses T1, BATF2 (bZIP);JUNB (human;human, UniProt Q8N1L9;P17275 1-142;148-347, |).
T1 sequence 1: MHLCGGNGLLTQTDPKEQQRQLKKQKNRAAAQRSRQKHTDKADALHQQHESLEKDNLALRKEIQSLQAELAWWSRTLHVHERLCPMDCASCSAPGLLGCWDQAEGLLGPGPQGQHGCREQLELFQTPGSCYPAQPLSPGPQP
T1 sequence 2: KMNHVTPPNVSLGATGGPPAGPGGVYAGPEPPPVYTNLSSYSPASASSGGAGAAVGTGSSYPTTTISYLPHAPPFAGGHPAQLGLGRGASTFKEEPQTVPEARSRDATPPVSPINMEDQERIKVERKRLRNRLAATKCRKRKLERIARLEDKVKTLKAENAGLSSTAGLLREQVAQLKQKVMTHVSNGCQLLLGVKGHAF
Put plainly: Spec-seq (EMSA and sequencing of bound and unbound bands); 100 nM BATFx-JUNB, 1 uM dsDNA library, 50 mM K acetate, 20 mM Tris-acetate, 10 mM Mg acetate, 100 ug/ml BSA, pH 7.9, 10% glycerol, 30 min on ice; native 9% PAGE at 4 C; low values mean tight binding. The settings on record: protein: recombinant;recombinant; tags: N-terminal mCherry-TEV, cleaved off;C-terminal 6His; copies: 1;1; dsDNA, one strand shown. The procedure, abridged:
(§1)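 The protein, at 100 nM, was incubated with 1 μM double-stranded degenerate DNA library for 30 min on ice in NEB Cutsmart buffer with 10% glycerol, then resolved by native 9% PAGE at 4 °C. Excised bound and unbound bands were PCR-barcoded and Illumina-sequenced, and each sequence's relative binding energy in kT is −ln of its bound/unbound read-count ratio.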
A general note: Mobility shift assays separate free from complexed probe on a gel.
As to “GATAGTCTCATTTTCACCCCGTGAAATGACCCAGTTGTTCCATTACAGTATCTGT”, the binding signal turned out to be 1.09 kT.
Regarding “GATAGTCTCATTTTCACCCCGTGAAAAGACTCATTTGTTCCATTACAGTATCTGT”, the binding signal was determined as 0.734 kT.
Regarding “GATAGTCTCATTTTCACCCCGTGAAATGAGTAACTTGTTCCATTACAGTATCTGT”, the binding signal amounted to 0.714 kT.
Consider “GATAGTCTCATTTTCACCCCGTGAAATGACTTACTTGTTCCATTACAGTATCTGT”, for which the binding signal was 0.563 kT.
For “GATAGTCTCATTTTCACCCCGTGAAATCACGTCATTGTTCCATTACAGTATCTGT”, the binding signal is -0.494 kT.
On the same count and under the same terms, to “GATAGTCTCATTTTCACCCCGTGAAATGAGTTAGTTGTTCCATTACAGTATCTGT” belongs 0.988 kT; to “GATAGTCTCATTTTCACCCCGTGAAATCAGTCATTTGTTCCATTACAGTATCTGT”, 0.249 kT; to “GATAGTCTCATTTTCACCCCGTGAAATGAGCCAATTGTTCCATTACAGTATCTGT”, 1.4 kT.
In the case of “GATAGTCTCATTTTCACCCCGTGAAATTCAGTCATTGTTCCATTACAGTATCTGT”, the binding signal came to 0.285 kT.
Turning to “GATAGTCTCATTTTCACCCCGTGAAACTGTGTCATTGTTCCATTACAGTATCTGT”, the binding signal turned out to be 0.116 kT.
Same read-out and setting: to “GATAGTCTCATTTTCACCCCGTGAAAGCGAGTCATTGTTCCATTACAGTATCTGT” belongs 0.234 kT.

A further assay addresses T2, BATF3;JUNB (human;human, UniProt Q9NR55;P17275 1-127;148-347, |).
T2 sequence 1: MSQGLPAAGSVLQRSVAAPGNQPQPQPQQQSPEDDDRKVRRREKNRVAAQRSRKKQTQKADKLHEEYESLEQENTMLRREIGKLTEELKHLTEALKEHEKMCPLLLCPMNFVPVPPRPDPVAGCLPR
T2 sequence 2: T1 sequence 2
The assay is described as above. The settings on record: protein: recombinant;recombinant; tags: N-terminal mCherry-TEV, cleaved off;C-terminal 6His; copies: 1;1; dsDNA, one strand shown. The procedure, abridged:
as §1
Turning to “GATAGTCTCATTTTCACCCCGTGAAATCACTCATTTGTTCCATTACAGTATCTGT”, the binding signal was -0.147 kT.
Same read-out and setting: to “GATAGTCTCATTTTCACCCCGTGAAATGAGTTAATTGTTCCATTACAGTATCTGT” belongs 0.279 kT; to “GATAGTCTCATTTTCACCCCGTGAAAGAGAGTCATTGTTCCATTACAGTATCTGT”, 0.155 kT.
Take “GATAGTCTCATTTTCACCCCGTGAAATTAGTCATTTGTTCCATTACAGTATCTGT”: the binding signal was -1.19 kT.
Regarding “GATAGTCTCATTTTCACCCCGTGAAAACGAGTCATTGTTCCATTACAGTATCTGT”, the binding signal is -0.328 kT.
For the sequence “GATAGTCTCATTTTCACCCCGTGAAATGAGTCCTTTGTTCCATTACAGTATCTGT”, the binding signal worked out at 0.708 kT.
Turning to “GATAGTCTCATTTTCACCCCGTGAAATGAGTCCCTTGTTCCATTACAGTATCTGT”, the binding signal stood at 1.03 kT.
Same read-out and setting: to “GATAGTCTCATTTTCACCCCGTGAAATGGGTCATTTGTTCCATTACAGTATCTGT” belongs 0.458 kT.
On to “GATAGTCTCATTTTCACCCCGTGAAATGACGTGATTGTTCCATTACAGTATCTGT”, for which the binding signal is -1.06 kT.
For “GATAGTCTCATTTTCACCCCGTGAAATGACCCAATTGTTCCATTACAGTATCTGT”, the binding signal was determined as 0.601 kT.
With “GATAGTCTCATTTTCACCCCGTGAAATGACTCGCTTGTTCCATTACAGTATCTGT”, the binding signal came out at 0.378 kT.
Consider “GATAGTCTCATTTTCACCCCGTGAAATGATTCATTTGTTCCATTACAGTATCTGT”, for which the binding signal is -0.839 kT.
With “GATAGTCTCATTTTCACCCCGTGAAAATGAGTCATTGTTCCATTACAGTATCTGT”, the binding signal is -1.35 kT.
In the case of “GATAGTCTCATTTTCACCCCGTGAAATGAGTAAATTGTTCCATTACAGTATCTGT”, the binding signal came out at 0.363 kT.
On to “GATAGTCTCATTTTCACCCCGTGAAATAACTCATTTGTTCCATTACAGTATCTGT”, for which the binding signal is 0.332 kT.
On to “GATAGTCTCATTTTCACCCCGTGAAATGAGACACTTGTTCCATTACAGTATCTGT”, for which the binding signal turned out to be 1.3 kT.
On to “GATAGTCTCATTTTCACCCCGTGAAACTGGGTCATTGTTCCATTACAGTATCTGT”, for which the binding signal stood at 0.562 kT.
Consider “GATAGTCTCATTTTCACCCCGTGAAATGACTCCGTTGTTCCATTACAGTATCTGT”, for which the binding signal was 0.582 kT.
In the case of “GATAGTCTCATTTTCACCCCGTGAAATGAGACATTTGTTCCATTACAGTATCTGT”, the binding signal came to 0.604 kT.
Same read-out and setting: to “GATAGTCTCATTTTCACCCCGTGAAATGACGGCATTGTTCCATTACAGTATCTGT” belongs -0.439 kT.
Turning to “GATAGTCTCATTTTCACCCCGTGAAATGACGTAATTGTTCCATTACAGTATCTGT”, the binding signal is -1.44 kT.
Turning to “GATAGTCTCATTTTCACCCCGTGAAATGAGTTACTTGTTCCATTACAGTATCTGT”, the binding signal is 0.809 kT.
Take “GATAGTCTCATTTTCACCCCGTGAAATGACCCAGTTGTTCCATTACAGTATCTGT”: the binding signal is 1.02 kT.
For “GATAGTCTCATTTTCACCCCGTGAAAAGACTCATTTGTTCCATTACAGTATCTGT”, the binding signal is 0.446 kT.
Regarding “GATAGTCTCATTTTCACCCCGTGAAATGAGTAACTTGTTCCATTACAGTATCTGT”, the binding signal is 0.295 kT.
Regarding “GATAGTCTCATTTTCACCCCGTGAAATGACTTACTTGTTCCATTACAGTATCTGT”, the binding signal stood at 0.342 kT.
For the sequence “GATAGTCTCATTTTCACCCCGTGAAATCACGTCATTGTTCCATTACAGTATCTGT”, the binding signal was -1.33 kT.
For the sequence “GATAGTCTCATTTTCACCCCGTGAAATGAGTTAGTTGTTCCATTACAGTATCTGT”, the binding signal came to 0.772 kT.
Take “GATAGTCTCATTTTCACCCCGTGAAATCAGTCATTTGTTCCATTACAGTATCTGT”: the binding signal is -0.231 kT.
